Only some compounds are listed: those with a hit (about 2.4% of all), similar ones and a draw of the others.
Cruzain noTriton – cruzain (T. cruzi) inhibition without detergent; purified cruzain, Z-FR-AMC fluorescence, no detergent; AID 1476; 200,000 compounds, 2.3% hits; Potency, µM, for the others: max response, negative = inhibition, actives largely listed as inhibitors; P25779;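 also: plate controls were enzyme without inhibitor for no effect and buffer without enzyme for full effect; nearly all actives have a fitted effect of over 40% in size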
Target sequence (P25779 123-467 limits assumed): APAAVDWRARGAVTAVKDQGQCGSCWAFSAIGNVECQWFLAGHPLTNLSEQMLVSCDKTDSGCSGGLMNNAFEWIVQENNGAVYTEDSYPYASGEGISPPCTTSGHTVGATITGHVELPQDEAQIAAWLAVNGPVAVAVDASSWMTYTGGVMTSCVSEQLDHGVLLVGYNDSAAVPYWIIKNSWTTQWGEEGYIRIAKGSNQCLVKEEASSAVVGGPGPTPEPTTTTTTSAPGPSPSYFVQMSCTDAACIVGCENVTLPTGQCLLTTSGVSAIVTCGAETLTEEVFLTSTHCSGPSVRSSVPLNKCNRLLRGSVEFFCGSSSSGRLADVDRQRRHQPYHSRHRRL
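Purified cruzain at 1.5 nM, pre-incubated 15 min with compound at room temperature in 100 mM sodium acetate pH 5.5, 5 mM DTT, 0.00005% Triton X-100. Reaction started with 2 uM Z-FR-AMC; AMC fluorescence increase over 60 s gives rate.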
Cruzain Triton – cruzain (T. cruzi) inhibition with detergent | 200,000 compounds, 0.43% hits | purified cruzain, Z-FR-AMC fluorescence, 0.01% Triton | Potency, µM, for the others: max response, negative = inhibition, hits mostly inhibitors;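 also: plate controls were neutral wells for no effect and buffer without enzyme for full effect; nearly all actives have a fitted effect of over 40% in size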
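Sodium acetate buffer (100 mM, pH 5.5) containing 5 mM DTT and 0.01% Triton X-100 hosted 1.5 nM cruzain and test compound for 15 min at room temperature. Cleavage of 2 uM Z-FR-AMC was then tracked by fluorescence.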
* hit, by the source's call; ? = inconclusive. Calls follow the shape of the dose curve; as a rule, active = well fitted curve in the direction sought with a large enough effect; inconclusive = small, poorly fitted or top-dose-only effect, or another doubt; inactive = no such curve, though single readings can be large; an effect the other way counts as inactive or inconclusive. Potency is read from the fitted curve at half-maximal effect.

SMILES | Cruzain noTriton | Cruzain Triton
Cc1ccc(-n2c(C)cc(/C=N/NC(=O)Cn3c4ccccc4c(=O)c4ccccc43)c2C)cc1 | ? | -2%
COc1cccc(CNC(=O)c2oc3ccc4c(c3c2C)C(=O)CC(C)(C)O4)c1OC | ? | -4%
O=C(O)COCC(=O)Nc1ccc2c(c1)CCC2 | -11% | 3%
COc1ccccc1Nc1nc(-c2sc(NC(=O)c3ccc([N+](=O)[O-])cc3)nc2C)cs1 | 4µM* | 1%
Cc1cccc(-c2cc(C(=O)Nc3ccc4c(c3)OCCO4)c3ccccc3n2)c1 | 32µM* | 2%
COC(=O)C(Sc1nc(C)cc(C)c1C#N)c1ccccc1 (stereo not drawn) | -4% | 0%
c1cncc(CNc2cc(-c3ccoc3)ncn2)c1 | 0% | -4%
C(=C\c1ccccc1)/C=N/Nc1nc(N2CCCCC2)nc(N2CCCCC2)n1 | 4µM* | 1%
C[N+](C)(C)C(C1=CCCC1=O)c1ccccc1 (stereo not drawn) | 3% | 1%
O=C(c1ccco1)N1CCC2(CCCN(c3ccncc3)C2)CC1 | -5% | 0%
O=C(Nc1cccc(Cl)c1N1CCCCC1)c1ccc2c(c1)OCCO2 | -12% | -5%
COc1ncc2nc(-c3ccccc3)c(=O)n(CCC#N)c2n1 | -14% | -15%
COc1ccc(-c2nnc(SCC(=O)N3CCN(c4ccccc4)CC3)o2)cc1OC | 0% | -4%
Cc1ccccc1CCNC(=O)c1ccc2c(c1)c(C)c(C)n2C | ? | -3%
O=C(CNC(=O)c1ccc([N+](=O)[O-])cc1)N/N=C\c1ccc(OC(=O)c2ccccc2)cc1 | 7.9µM* | -10%
O=C(Oc1ccc2ccccc2c1)c1cncc(Br)c1 | ? | 3%
O=[N+]([O-])c1cccc(/C([O-])=C(/C(=S)Nc2ccccc2)[n+]2ccccc2)c1 | 25µM* | -22%
O=C(/C=C/c1ccccc1)Nn1c(-c2cccs2)nc2ccccc2c1=O | ? | -8%
Cc1cccc(C)c1Nc1nnc(SCC(=O)Nc2cc(S(=O)(=O)N3CCCCC3)ccc2Cl)s1 | 13µM* | -3%
CC(=O)c1nn(-c2cccc(Br)c2)cc1C(=O)c1ccc(Br)cc1 | 13µM* | 4%
Cc1cc(C)c(S(=O)(=O)N2CCN(c3ccc([N+](=O)[O-])c(NCc4ccco4)c3)CC2)c(C)c1 | 6.3µM* | 0%
CSCCC(NC(=O)c1ccc(Cl)cc1)C(=O)OCC(=O)Nc1cc(Cl)ccc1C (stereo not drawn) | ? | 22µM*
Cc1[nH]n(-c2ncc(-c3ccccc3)s2)c(=O)c1C(c1ccc(Cl)cc1)C(C#N)C#N (stereo not drawn) | 13µM* | ?
Cc1nc(S(=O)(=O)c2ccc(Cl)cc2)c(NCc2ccccc2)o1 | 32µM* | ?
O=c1cc(-c2ccccc2)nc2nc(-c3ccco3)[nH]n12 | 0.4µM* | -1%
SMILES | Cruzain noTriton | Cruzain Triton
CCn1c(SCc2cccc(Br)c2)nnc1-c1nonc1NC(C)=O | -5% | -7%
Cc1ccc(-c2nn(CC(=O)NC3CCCCC3)c3c2cnc2ccccc23)cc1 | -2% | -1%
O=S(=O)(NCc1ccccc1)c1ccc(S(=O)(=O)N2CCCCC2)cc1 | ? | 3%
O=C1CC(c2ccc(F)cc2)Cc2nc(N3CCc4ccccc43)ncc21 (stereo not drawn) | ? | -2%
O=C(NC1CCCC1)c1c[nH]c2ccc(S(=O)(=O)Nc3cccc(C(F)(F)F)c3)cc2c1=O | ? | -13%
CC(C)COc1ccc(C(=O)N(Cc2ccc(N(C)C)cc2)Cc2ccco2)cc1 | -18% | -12%
COc1ccccc1CCn1c(=O)c(-c2ccc(F)c(F)c2)nc2cncnc21 | -5% | 6%
Cc1nnc(NC(=O)c2ccc(-c3cccc(C(F)(F)F)c3)o2)s1 | 13µM* | 2%
CSc1ccc(C2C(C#N)=C(N)N(c3ccccc3)C3=C2C(=O)CCC3)cc1 (stereo not drawn) | 16µM* | -9%
COc1ccccc1NC(=O)N1c2ccccc2Sc2ccccc21 | ? | -7%
COc1ccccc1Nc1nn2c(=O)c3ccc(C(=O)NCc4ccc(F)cc4)cc3nc2s1 | -12% | -4%
CCCOc1ccc(NC(=O)CC2C(=O)N(c3cccc(C)c3)C(=O)N2CCc2ccncc2)cc1 (stereo not drawn) | ? | -6%
Cc1nn(Cc2ccc(Cl)c(Cl)c2)c(C)c1NC(=O)c1sc2ccccc2c1Cl | 16µM* | 6%
C/C(=N\NC(=O)C(=O)Nc1cccc(Cl)c1)c1ccncc1 | 1% | 1%
CN(C)C(=O)c1nc2ccccc2s1 | 0% | -1%
CCN(C(=O)COC(=O)c1ccccc1Nc1cccc(C)c1C)C1CCS(=O)(=O)C1 (stereo not drawn) | ? | -5%
COc1ccccc1CNC(=O)c1cccc(NC(=O)N2CCSc3ncccc32)c1 | -12% | -14%
Cc1cc(C(=O)COC(=O)c2cc(Cl)ccc2N)c(C)n1Cc1ccco1 | 25µM* | -10%
COC(=O)CSc1nc2c(c(-c3ccco3)c1C#N)CCCC2 | 20µM* | 28µM*
O=S(=O)(N/N=C1\CC(c2ccccc2)Oc2ccccc21)c1ccccc1 (stereo not drawn) | -23% | -1%
COc1cccc(-n2ccnc2SCC(=O)Nc2c(C)cc(C)cc2C)c1 | 0% | -2%
